Glioma ERSR ind: qHTS for Inducers of the Endoplasmic Reticulum Stress Response (ERSR) in Human Glioma: qHTS; U87-MG GRP78 promoter luciferase reporter, 16 h; Potency, µM, actives largely listed as activators; hit rate 0.02% among 420,000; AID 602332, 2012; active means well fitted activation curve with a large enough effect; further: series mostly up to about 76 µM; nearly all actives have a fitted effect of over 35% in size
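Stably transfected U87-MG glioma cells carrying a GRP78-based luciferase sensor; 16 h compound incubation. Luminescence end-point read 10 min after Bright-Glo addition at room temperature.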
TRHR enhancer: qHTS for Small Molecule Agonists and Allosteric Enhancers of Human TRH Receptor: Primary Screen for Enhancers; Thyrotropin-releasing hormone receptor (Homo sapiens), P34981; TRHR cells, fluo-8 calcium fluorescence, EC20 TRH enhancement; enhancement, % at 2 µM; hit rate 0.66% among 360,000; AID 493056, 2011; in the data active means enhancement above about 30%
Target sequence (P34981 whole entry, looked up): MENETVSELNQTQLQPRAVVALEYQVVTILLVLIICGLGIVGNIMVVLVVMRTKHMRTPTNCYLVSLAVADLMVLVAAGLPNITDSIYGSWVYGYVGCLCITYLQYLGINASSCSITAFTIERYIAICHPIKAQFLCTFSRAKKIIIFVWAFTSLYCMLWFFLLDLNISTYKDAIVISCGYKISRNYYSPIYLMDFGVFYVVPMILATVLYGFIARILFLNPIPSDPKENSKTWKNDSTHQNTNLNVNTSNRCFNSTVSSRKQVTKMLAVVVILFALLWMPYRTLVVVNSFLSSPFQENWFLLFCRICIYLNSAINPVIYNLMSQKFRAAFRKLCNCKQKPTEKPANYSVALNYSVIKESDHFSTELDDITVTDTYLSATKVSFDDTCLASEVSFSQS
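Enhancer read-out: after compound pinning and an initial kinetic agonist-mode read, an EC20 of TRH (10 nM final) was injected and fluo-8 calcium signal (Ex 480/Em 530) followed at 1 s/cycle for 100 cycles in TRHR-expressing cells.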
TRHR agonist: qHTS for Small Molecule Agonists and Allosteric Enhancers of Human TRH Receptor: Primary Screen for Agonists; AID 493084, 2011; activation, % at 2 µM; Thyrotropin-releasing hormone receptor (Homo sapiens), P34981; TRHR cells, calcium flux fluo-8, FDSS agonist mode; hit rate 0.18% among 360,000
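In this calcium-flux screen, cells bearing human TRHR are dye-loaded with fluo-8, baselined for 10 cycles, then exposed to library compounds; positive kinetic calcium responses during the agonist phase mark hits, with TRH as control.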
D1 PAM: Potentiators of Human D1 Dopamine Receptor: qHTS | potentiation, % at 10 µM | HEK293 TREx D1 cells, calcium flux, dopamine EC20 potentiation | D(1A) dopamine receptor (Homo sapiens), P21728 | AID 504651, 2011 | hit rate 0.036% among 360,000; in the data active means potentiation above about 30%
D1 antagonist: Antagonist of Human D 1 Dopamine Receptor: qHTS | D(1A) dopamine receptor (Homo sapiens), P21728 | HEK293 TREx D1 cells, calcium flux, dopamine EC80; stronger effect = lower value | activity change, negative = inhibition, % at 10 µM | hit rate 3.2% among 360,000 | AID 504652, 2011; in the data active means activity change below about -30%
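Compound effects on dopamine-evoked calcium signalling were measured in tetracycline-induced HEK293 Trex D1 cells. Dopamine at EC80 followed a 180 s compound pre-read, and fluorescence was tracked kinetically for 180 s more.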
D1 agonist: Allosteric Agonists of the Human D1 Dopamine Receptor: qHTS | hit rate 1% among 360,000 | HEK293 T-REx D1 cells, calcium flux, agonist mode | D(1A) dopamine receptor (Homo sapiens), P21728 | AID 504660, 2011 | activation, % at 2 µM
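Tetracycline-induced HEK293 TREx D1 cells, force-coupled to calcium signalling, were dye-loaded with a no-wash calcium kit. Compound was pin-added after a 10 s baseline. Fluorescence was read kinetically at 1 cycle/s for 180 s, with calcium rises flagged as agonism.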
Each line names hits and unclear results; the compound was inactive in the other large screens; ! = a repeat was not active. The list is not random: actives were taken first. Their share in the collection is about 4%. Unless noted, no stated cut-off is given here; in the data, active means activation above about 30%; inactive means the rest.

Cc1cccc(N2CCN(C(=O)c3cnn(-c4cccc(Cl)c4C)c3C3CCNCC3)CC2)c1C	none
O=Cc1ccc(O)cc1	none (no result: TRHR enhancer, TRHR agonist, D1 PAM, D1 antagonist, D1 agonist)
N#CCCN(C1CCCCC1)S(=O)(=O)CCOc1ccccc1	none
CC(C)C[C@H]1C(=O)N2CCC[C@H]2[C@]2(O)O[C@](NC(=O)[C@@H]3C=C4c5cccc6[nH]c(Br)c(c56)CC4N(C)C3)(C(C)C)C(=O)N12 (some centres not stated)	D1 antagonist -41.7
COc1ccc(NS(=O)(=O)c2cccc(C(=O)N3CCN(Cc4ccc5c(c4)OCO5)CC3)c2)cc1	D1 antagonist -61
C=CCC(CC=C)(CNC(=O)C(=O)Nc1cccc(C(F)(F)F)c1)c1ccccc1	D1 agonist 30
CCCOc1ccc(C(=O)Nc2ccc3oc(-c4ccncc4)nc3c2)cc1	none
Cc1ccccc1-c1noc(C(C)NC(=O)c2ccco2)n1 (configuration not stated)	D1 antagonist -40!
COc1ccc(CNC(=O)CN(CCC(C)C)S(=O)(=O)c2ccc3c(c2)OCCO3)cc1	D1 antagonist -32
COc1ccc(-c2nc3cnc(Oc4cccc(Cl)c4)nc3n(C3CC3)c2=O)cc1	none (no result: TRHR enhancer, TRHR agonist, D1 PAM, D1 antagonist, D1 agonist)
CCOC(=O)c1ccc(NC(=O)CSc2cn(CC(=O)N3CCCC3)c3ccccc23)cc1	none
COC(=O)NC(c1ccc2ccccc2c1)C(C(C)=O)C(=O)OC (configuration not stated)	none (no result: TRHR enhancer, TRHR agonist, D1 PAM, D1 antagonist, D1 agonist)
Cc1ccc(C2CC(c3ccco3)=NN2S(C)(=O)=O)cc1 (configuration not stated)	D1 antagonist -35
CCc1ccc(NC(=O)c2ccc(F)c(S(=O)(=O)N3CCc4ccccc4C3)c2)cc1	none
COCCN1CCN(C(=O)c2cnn(-c3nccc(-c4ccccc4F)n3)c2-c2ccco2)CC1	none (no result: TRHR enhancer, TRHR agonist, D1 PAM, D1 antagonist, D1 agonist)
CS(=O)(=O)N1CCN(c2ccc(NC(=O)c3ccc(-c4ccc(Cl)cc4)o3)cc2)CC1	none
FC(F)(F)c1ccc(NC(=S)NC2CCCCC2)cc1	D1 antagonist -44
CC(C)(C)NC(=O)NC(=O)COC(=O)c1cccc(OC(F)F)c1	D1 antagonist -31
COc1ccc(Nc2nc(N)nc(CN(C)C3CCCCC3)n2)cc1	D1 antagonist -34.0
COc1ccc(-c2nc3cccc(C)n3c2NCc2ccco2)cc1OC	D1 antagonist -31
O=C(CSc1nnc(Cn2nnc3ccccc32)o1)N(Cc1ccc(F)cc1)c1ccccc1	D1 antagonist -41
Cc1ccc(C)c(N2CCN(C(=O)NCc3noc4ccc(C)cc34)CC2)c1	none
COc1cccc(CNC(=O)c2cc(C)nc3c2c(C)nn3-c2cccc(F)c2)c1	D1 agonist 33
Cc1cc2c(s1)c1cnn(Cc3c(F)ccc(C)c3Cl)c(=O)c1n2C	none (no result: Glioma ERSR ind)
Cc1ccc(S(=O)(=O)N(C)C)cc1NC(=O)COC(=O)CCC1CCCCC1	D1 antagonist -39.1
COc1ccc(/C=N/Nc2ccc([N+](=O)[O-])cc2)cc1O	D1 agonist 31.0
O=C(NCCNC(=O)c1ccccc1Br)c1ccccc1Br	none
Cc1cc2c(n1-c1ccc(C(=O)NCCc3ccc(Cl)cc3)cc1)CCC(C)C2 (configuration not stated)	TRHR enhancer 31
COCCNC(=O)C(=O)Nc1cc2c3c(c1)CCC(=O)N3CCC2	D1 antagonist -31
CSc1ccccc1C(=O)N1CCCC(CCC(=O)NCc2ccc(F)c(F)c2)C1 (configuration not stated)	none
Cc1cc(NC(=O)CSc2nnc(C)n2C)no1	none
Cc1ccc2oc(C(=O)NCC(c3ccc(Cl)cc3)N3CCOCC3)c(C)c2c1 (configuration not stated)	none
Cc1nc(=O)c(-c2ccccc2)c(C)n1CCO	D1 antagonist -37
CC(C)OC(=O)C(=O)NNc1ccccc1	none
COc1ccc(CNC2CCN(Cc3ccccc3)CC2)cc1	D1 agonist 32
Cc1noc(C)c1CSCC(=O)N(C)CC(=O)Nc1ccccc1Br	D1 antagonist -47
N#Cc1ccccc1NC(=O)CSc1nc(-c2ccccc2)cc(C(F)(F)F)c1C#N	TRHR agonist 42, D1 agonist 133
CC(C)(C)c1ccc(-c2noc(CCC(N)=O)n2)cc1	D1 antagonist -40
CC(=O)N1CCc2cc(S(=O)(=O)NC(C(=O)Nc3ccc(C)cc3C)C(C)C)ccc21 (configuration not stated)	none
CN1C(=O)/C(=C/c2ccc(OCc3ccc(F)cc3)cc2)N(C)C1=S	none
CCN(CCCNC(=O)CN1C(=O)COc2ccc(S(=O)(=O)N3CCC(C)CC3)cc21)Cc1ccccc1	none
Cc1ccccc1C(=O)N1CCC(C(=O)OCc2ccccc2Cl)CC1	none
Cc1ccc(-n2cnc3cc(C(=O)NC4CCCCCC4)ccc32)cc1Cl	none
CC1CC(Nc2ccccc2)c2ccccc2N1C(=O)c1ccncc1 (configuration not stated)	TRHR enhancer 31
Cc1ccc2nc(/C(C#N)=C/c3ccc(-c4ccc(F)cc4F)o3)[nH]c2c1	TRHR agonist 52, D1 agonist 219
CC(C)Cn1cnc2c(c(-c3ccccc3)c(-c3ccccc3)n2Cc2ccco2)c1=N	D1 agonist 34
COCCN1C(=O)/C(=C/c2ccc(OCc3ccc(C(=O)O)cc3)c(OC)c2)SC1=Nc1ccccc1	D1 antagonist -36.5
Cc1cccc(OCC(=O)NCc2ccc3c(c2)CCN3C(=O)c2ccc(Cl)cc2)c1	none
Cc1ccc2c(c1)/C(=C/c1ccccc1C)C(=O)N2	D1 antagonist -31.3

Screening results: PubChem BioAssay, National Center for Advancing Translational Sciences (NCATS)
